Measurements from PubChem BioAssay (NCI).
About 83,000 compounds went through this panel and 20% of them were active in at least one assay; those are over-represented in the sample as a whole.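 Growth was measured after 48 h exposure to one concentration of compound in 96-well plates. Values under 10 count as active.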 A number with no mark means an inactive call. Calls of active or inactive are those of the source.

What was measured:
Experiment in all cases: NCI-60 one-dose screen, 48 h (100 = growth as untreated, 0 = no growth, -100 = all killed)
Details in all cases: 10 µM unless noted
K-562 leukemia = test system: K-562 leukemia
MALME-3M melanoma = test system: MALME-3M melanoma
MDA-MB-231 breast = test system: MDA-MB-231 breast
RXF 393 renal = test system: RXF 393 renal
SF-268 CNS = test system: SF-268 CNS
SF-295 CNS = test system: SF-295 CNS
SF-539 CNS = test system: SF-539 CNS
UACC-257 melanoma = test system: UACC-257 melanoma
M14 melanoma = test system: M14 melanoma
HCT-15 colon = test system: HCT-15 colon
HT29 colon = test system: HT29 colon
SNB-75 CNS = test system: SNB-75 CNS
SNB-19 CNS = test system: SNB-19 CNS
U251 CNS = test system: U251 CNS
PC-3 prostate = test system: PC-3 prostate
SK-MEL-5 melanoma = test system: SK-MEL-5 melanoma
UACC-62 melanoma = test system: UACC-62 melanoma
SK-MEL-28 melanoma = test system: SK-MEL-28 melanoma
SK-MEL-2 melanoma = test system: SK-MEL-2 melanoma
LOX IMVI melanoma = test system: LOX IMVI melanoma

SMILES	growth (K-562 leukemia)	growth (MALME-3M melanoma)	growth (MDA-MB-231 breast)	growth (RXF 393 renal)	growth (SF-268 CNS)	growth (SF-295 CNS)	growth (SF-539 CNS)	growth (UACC-257 melanoma)	growth (M14 melanoma)	growth (HCT-15 colon)	growth (HT29 colon)	growth (SNB-75 CNS)	growth (SNB-19 CNS)	growth (U251 CNS)	growth (PC-3 prostate)	growth (SK-MEL-5 melanoma)	growth (UACC-62 melanoma)	growth (SK-MEL-28 melanoma)	growth (SK-MEL-2 melanoma)	growth (LOX IMVI melanoma)
O=C1/C(=C/C2=Cc3ccccc3OC2)SC(=S)N1c1ccc(F)cc1	91%	101%	99%	106%	111%	102%	98.5%	108%	103%	105%	118%	100%	93.2%	94.9%	115%	100%	97.4%	97.9%	120%	
CCOC(=O)c1c(Nc2ccccc2)nn2c(N)c(C#N)c(-c3ccc(F)cc3)nc12	52.3%	91.8%	78.6%	84.9%	85.6%	86.5%	88.1%	101%	91.2%	69.8%	97%	82.4%	94%	88.7%	80.3%	88.7%	84.6%	100%	100%	
O=C1NC(=C(Cl)Cl)/C(=N/S(=O)(=O)N2CCCCC2CC2(C(F)(F)F)N=N2)N1 (configuration not stated)	2.72% (active)	-71% (active)	-21.4% (active)	-28.8% (active)	49.3%	99.3%	-22% (active)	82.6%	24.4%	-67.3% (active)	-25.7% (active)	101%	40.8%	-1.13% (active)	60.5%	95.3%	38.4%	7.84% (active)	-4.45% (active)	
C#Cc1nc(C2=C(C)C(OC(C)=O)/C(=N/OC(C)=O)C2)cs1 (configuration not stated)	15.4%	-46.5% (active)	-69.9% (active)	-19.5% (active)	-42.6% (active)	-89.8% (active)	-90.9% (active)	85.5%	69.2%	-11.2% (active)	-14.1% (active)	-89% (active)	78.4%	-13.9% (active)	-11.1% (active)	89.7%	11.3%	101%	92.8%	
Nc1cc(-c2c[nH]c3ccc(F)cc23)nc2cc(-c3c[nH]c4ccc(F)cc34)nn12	0.113% (active)	94.9%	70.6%	128%	91.8%	85.4%	87.4%	116%	79.3%	31%	-60.9% (active)	79%	106%	3.43% (active)	78.8%	92.8%	104%	109%	116%	
N/C(=N\c1nc2c(Cl)cc(Cl)cc2s1)C(Cl)(Cl)Cl	71.3%	91.7%	38.4%	53.7%	75.7%	11.3%	44.5%	78.1%	93.3%	57.5%	8.65% (active)	7.23% (active)	46.8%	21%	37.5%	87%	40.3%	54.9%	80.5%	
Cn1ccnc1C(=O)/C=C/c1ccc(NC(=O)Nc2ccc(Cl)cc2)cc1	47.6%	84.2%	73.4%	70.1%	81.8%	85.9%	83.1%	100%	84.4%	47.1%	93.6%	74.4%	78.9%	62.6%	78.8%	91.2%	92.2%	89.9%	110%	
Cn1cc(-c2cc(N)n3nc(-c4cn(C)c5ccc(F)cc45)cc3n2)c2cc(F)ccc21																				-61.9% (active)
Clc1ccc(-c2cn3cc(Cc4ccc(Cl)c(Cl)c4)sc3n2)cc1																				53.1%
CNC(=O)c1cc(-c2ccc(NC(=O)Nc3ccc(N4CCN(C)CC4)c(C(F)(F)F)c3)cc2)nc2cccnc12	-56.9% (active)	-85.5% (active)	-78.4% (active)	-78.3% (active)	-71.3% (active)	-94.5% (active)	-89.2% (active)	-94.3% (active)		-79.5% (active)	-89.3% (active)	-83.1% (active)	-79.4% (active)	-94.2% (active)	-90.6% (active)	-96.6% (active)	-83.8% (active)	-92.2% (active)	-80.7% (active)	
COc1ccc(Cc2nn(CC(=O)N/N=C/c3ccc(Cl)cc3)c(=O)c3c(C)noc23)cc1	96.3%	95%	76.2%	77.7%	83.9%	69.3%	58.7%	90.9%		88.3%	92.4%	-4.27% (active)	67.5%	71.4%	78.9%		99.2%	97.9%	90.8%	
NC(=O)c1c(NC(=O)c2ccc(C3CCCCC3)cc2)sc2c1CCC(=O)C2	3.87% (active)	13.2%	15.6%	-2.51% (active)	33.1%	18.9%	14.9%	12.2%		4.53% (active)	2.41% (active)	43.2%	25.5%	10.7%	16.1%		26.4%	31.7%	25.7%	
